The values that follow come from PubChem BioAssay (Tox21).

A number with no mark means an inactive call. Records with an inconclusive call do not appear. Activity calls are given as the source filed them. Unless noted, calls follow the shape of the dose curve; as a rule, active = well fitted curve in the direction sought with a large enough effect in the repeat runs; inconclusive = weak or mixed curves; inactive = no such curve, though single readings can be large; an effect the other way counts as inactive or inconclusive.

Experiment [1] in a line: qHTS assay to identify small molecule antagonists of the sonic hedgehog signaling (Shh) pathway (AID 1259369; calls by dose curve; also: nearly all actives have a fitted effect of over 45% in size; also: potency is read from the fitted curve at half-maximal effect). A digest of the protocol: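 NIH/3T3-derived 3T3Gli1-Luc cells with stably integrated Gli1-Luc reporter were preincubated 4hr at 37 C, then given compounds in DMSO plus Shh conditioned medium and incubated 24hr. Firefly luciferase luminescence read after 30min reagent at room temperature.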
For orientation: qHTS replaces the single test concentration by a dilution series.

Experiment [2] has as its target Estrogen receptor beta (Homo sapiens) (UniProt Q92731). In words: qHTS assay to identify small molecule antagonists of the estrogen receptor beta (ER-beta) signaling pathway (AID 1259378; active = well fitted inhibition curve with a large enough effect in the signal ratio in the repeat runs, not every such curve was filed as active; the % refers to the signal ratio). A digest of the protocol: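 ER-beta-UAS-bla HEK293T cells in 2% charcoal-stripped FBS medium treated with compound plus 1nM final 17-beta-estradiol for 16 hr at 37C. Beta-lactamase reporter read by FRET substrate fluorescence after 2 hours at room temperature.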

Experiment [3] in a line: qHTS assay to identify small molecule agonists of the androgen receptor (AR) signaling pathway in the presence of an antagonist - cell viability counter screen (AID 1259379). Also: series mostly up to about 92 µM; nearly all actives have a fitted effect of over 25% in size. The essentials:
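MDA-kb2 human breast carcinoma cells (stable MMTV-luciferase, AR/GR responsive) were seeded 3,000 cells/well, pre-incubated 5 hr at 37C without CO2, then given 3.0uM nilutamide and compounds at 15 concentrations for 16 hr. Viability was read by CellTiter-Fluor fluorescence.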

Experiment [4] concerns the target Estrogen receptor (Homo sapiens) (UniProt P03372). Kind of experiment: qHTS assay to identify small molecule agonists of the estrogen receptor alpha (ER-alpha) signaling pathway in the presence of an antagonist (AID 1259383; calls by dose curve; also: top concentration of the series differs between compounds; nearly all actives have a fitted effect of over 15% in size). A digest of the protocol:
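VM7Luc4E2 cells (endogenous full-length ER-alpha, 4×ERE-luciferase) were precultured 5 days in phenol red-free medium with 10% charcoal-stripped FBS, given 10.0nM ICI-182,780 (final), then treated with compounds at 15 concentrations for 22hr at 37C; luminescence read with ONE-Glo.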

A short description of experiment [5]: qHTS assay to identify small molecule agonists or antagonists of the thyroid stimulating hormone receptor (TSHR) signaling pathway - wild type cell line counter screen (AID 1259384; calls by dose curve). The essentials:
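Wild-type Hek293 cells, 800/well, 18 h at 37C, then compound with Ro20-1724 for 30 min RT. cAMP by HTRF (cAMP-d2/anti-cAMP cryptate), 1 h RT, fluorescence read. 15 concentrations, triplicates.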

Experiment [6] deals with Thyrotropin receptor (Homo sapiens) (UniProt P16473). In words: qHTS assay to identify small molecule antagonists of the thyroid stimulating hormone receptor (TSHR) signaling pathway (AID 1259385; calls by dose curve; also: nearly all actives have a fitted effect of over 20% in size). A digest of the protocol:
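TSHR-HEK293 cells (800/well) plated 18 h, then compounds with Ro20-1724 and TSH at 1.5 ng/mL final, 30 min at room temperature. cAMP quantified by HTRF (cAMP-d2/anti-cAMP-cryptate, 1 h); 15 concentrations in triplicate.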

A short description of experiment [7]: qHTS assay to identify small molecule agonists of the estrogen receptor alpha (ER-alpha) signaling pathway in the presence of an antagonist - cell viability counter screen (AID 1259386).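 Also: series mostly up to about 92 µM; cells exposed to compounds for 22 h at 37 °C before the viability read; nearly all actives have a fitted effect of over 30% in size.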 A digest of the protocol: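 VM7Luc4E2 cells (endogenous full-length ER-alpha, 4×ERE-luciferase) were held 5 days in phenol red-free medium with 10% charcoal-stripped FBS, plated, then given 10.0nM ICI-182,780 and compounds at 15 concentrations for 22hr at 37C; viability read by CellTiter-Fluor fluorescence.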

The nature of experiment [8]: qHTS assay to identify small molecule antagonists of the TGF-beta/Smad signaling pathway - cell viability counter screen (AID 1346824). Also: nearly all actives have a fitted effect of over 50% in size. The essentials:
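SBE-bla HEK 293T cells, incubated overnight, then compound plus 0.25 ng/mL TGF-beta1 (stock added) for 5 hr at 37 C. Viability was read in the same wells by CellTiter-Glo luminescence after 30 min at room temperature.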

The nature of experiment [9]: qHTS assay to identify small molecule agonists of the TGF-beta/Smad signaling pathway - cell viability counter screen (AID 1346829). Also: top concentration of the series differs between compounds; nearly all actives have a fitted effect of over 45% in size. The essentials:
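Here the cytotoxicity of library compounds is measured in SBE-bla HEK 293T cells treated for 5 hr, using CellTiter-Glo added to wells already read for the beta-lactamase reporter.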

The nature of experiment [10]: qHTS assay to identify small molecule agonists of the TGF-beta/Smad signaling pathway (AID 1346859; active = well fitted activation curve with a large enough effect in the signal ratio in the repeat runs, not every such curve was filed as active; the % refers to the signal ratio; also: potency is read from the fitted curve at half-maximal effect; as to activation: series mostly up to about 77 µM). The essentials:
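After overnight seeding, SBE-bla HEK 293T cells are dosed with compounds in DMSO and kept 5 hr at 37 C, 5% CO2. LiveBLAzer-type FRET substrate is then applied for 2 hr at room temperature.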

The target in experiment [11] is Thyrotropin-releasing hormone receptor (Homo sapiens) (UniProt P34981). Kind of experiment: qHTS assay to identify small molecule antagonists of the thyrotropin-releasing hormone receptor (TRHR) signaling pathway (AID 1346877; active = well fitted inhibition curve with a large enough effect in the repeat runs, not every such curve was filed as active; also: series mostly up to about 51 µM). The essentials: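 TRHR-expressing HEK293 cells were seeded, cultured 18 h at 37 °C, then loaded with calcium dye for 2 h. Compounds were pre-incubated 5 min at room temperature before 1 nM TRH (final) was added, and kinetic fluorescence was recorded for 3 min.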

Experiment [12] shares this target. In words: qHTS assay to identify small molecule agonists of the thyrotropin-releasing hormone receptor (TRHR) signaling pathway (AID 1346891; calls by dose curve; also: series mostly up to about 58 µM). The essentials: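 Compounds were tested as agonists at 15 concentrations, in triplicate, on TRHR-Hek293 cells; calcium-sensitive dye fluorescence was recorded for 3 min following addition.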
A short description of experiment [13]: qHTS assay to identify small molecule agonists of the estrogen receptor beta (ER-beta) signaling pathway - cell viability counter screen (AID 1259380). Also: nearly all actives have a fitted effect of over 30% in size. A digest of the protocol: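 ER-beta-UAS-bla HEK293T cells in medium with 2% charcoal-stripped FBS were preincubated 6 hr at 37C, dosed with compound in DMSO for 16 hr, then after the bla read, CellTiter-Glo was added for 30 min at room temperature; luminescence recorded.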

The nature of experiment [14]: qHTS assay to identify small molecule antagonists of the estrogen receptor beta (ER-beta) signaling pathway - cell viability counter screen (AID 1259382). Also: series mostly up to about 92 µM; nearly all actives have a fitted effect of over 55% in size. The essentials:
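ER-beta-UAS-bla HEK293T cells (2,000/well, 2% charcoal-stripped FBS) were pre-incubated 6 hr at 37C, then given compound plus 1nM final 17-beta-estradiol for 16 hr. Viability was read in the same wells by CellTiter-Glo luminescence after 30 min at room temperature.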

Experiment [15] deals with Progesterone receptor (Homo sapiens) (UniProt P06401). Kind of experiment: qHTS assay to identify small molecule agonists of the progesterone receptor (PR) signaling pathway (AID 1346784; calls by dose curve; also: nearly all actives have a fitted effect of over 30% in size). A digest of the protocol: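 Fluorescence from LiveBLAzer B/G FRET substrate cleavage (2 hr, RT) reported PR activation in PR-UAS-bla HEK 293T cells treated 16 hr at 37C/5% CO2 with compounds; medium contained 2% charcoal-stripped FBS.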

Experiment [16] shares this target. Kind of experiment: qHTS assay to identify small molecule antagonists of the progesterone receptor (PR) signaling pathway (AID 1346795; active = well fitted inhibition curve with a large enough effect in the signal ratio in the repeat runs, not every such curve was filed as active; the % refers to the signal ratio). A digest of the protocol: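 Fluorescence intensity measured 2 hr after adding beta-lactamase FRET substrate to PR-UAS-bla HEK293T cells that had been co-treated 16 hr with compound and 1 nM R5020 (final concentration) in 2% charcoal-stripped FBS.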

Experiment [17] can be described thus: qHTS assay to identify small molecule antagonists of the progesterone receptor (PR) signaling pathway - cell viability counter screen (AID 1346798). Also: series mostly up to about 92 µM; nearly all actives have a fitted effect of over 50% in size. The essentials:
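CellTiter-Glo luminescence; PR-UAS-bla HEK293T, 3,000 cells/well; compound + R5020, 16 hr, 37C/5% CO2; 30 min RT before read.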

Experiment [18] can be described thus: qHTS assay to identify small molecule agonists of the progesterone receptor (PR) signaling pathway - cell viability counter screen (AID 1346799; calls by dose curve; also: nearly all actives have a fitted effect of over 45% in size). A digest of the protocol:
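In parallel with the beta-lactamase readout, cytotoxicity toward PR-UAS-bla HEK293T cells was measured by CellTiter-Glo luminescence following 16 hr compound incubation in 2% charcoal-stripped FBS medium.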

Experiment [19] concerns the target Androgen receptor (Homo sapiens) (UniProt P10275). Kind of experiment: qHTS assay to identify small molecule agonists of the androgen receptor (AR) signaling pathway in the presence of an antagonist (AID 1259381; calls by dose curve; also: nearly all actives have a fitted effect of over 15% in size). A digest of the protocol: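 MDA-kb2 human breast carcinoma cells carrying an MMTV-luciferase reporter (AR- and GR-responsive) were treated with compounds at 15 concentrations plus 3.0uM final nilutamide for 16hr at 37C without CO2; luminescence was read after ONE-Glo addition.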

In experiment [20] the target is Estrogen receptor beta (Homo sapiens) (UniProt Q92731). In words: qHTS assay to identify small molecule agonists of the estrogen receptor beta (ER-beta) signaling pathway (AID 1259377; active = well fitted activation curve with a large enough effect in the signal ratio in the repeat runs, not every such curve was filed as active; the % refers to the signal ratio). The essentials:
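qHTS in ER-beta-UAS-bla HEK293T cells: 6 hr settling, then 16 hr compound at 37C, then LiveBLAzer substrate 2 h at RT before fluorescence reading.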
% is scaled to controls: 0 for no effect and ±100 for the full control effect.

Chain of Progesterone receptor (Homo sapiens) (P06401 whole entry, looked up): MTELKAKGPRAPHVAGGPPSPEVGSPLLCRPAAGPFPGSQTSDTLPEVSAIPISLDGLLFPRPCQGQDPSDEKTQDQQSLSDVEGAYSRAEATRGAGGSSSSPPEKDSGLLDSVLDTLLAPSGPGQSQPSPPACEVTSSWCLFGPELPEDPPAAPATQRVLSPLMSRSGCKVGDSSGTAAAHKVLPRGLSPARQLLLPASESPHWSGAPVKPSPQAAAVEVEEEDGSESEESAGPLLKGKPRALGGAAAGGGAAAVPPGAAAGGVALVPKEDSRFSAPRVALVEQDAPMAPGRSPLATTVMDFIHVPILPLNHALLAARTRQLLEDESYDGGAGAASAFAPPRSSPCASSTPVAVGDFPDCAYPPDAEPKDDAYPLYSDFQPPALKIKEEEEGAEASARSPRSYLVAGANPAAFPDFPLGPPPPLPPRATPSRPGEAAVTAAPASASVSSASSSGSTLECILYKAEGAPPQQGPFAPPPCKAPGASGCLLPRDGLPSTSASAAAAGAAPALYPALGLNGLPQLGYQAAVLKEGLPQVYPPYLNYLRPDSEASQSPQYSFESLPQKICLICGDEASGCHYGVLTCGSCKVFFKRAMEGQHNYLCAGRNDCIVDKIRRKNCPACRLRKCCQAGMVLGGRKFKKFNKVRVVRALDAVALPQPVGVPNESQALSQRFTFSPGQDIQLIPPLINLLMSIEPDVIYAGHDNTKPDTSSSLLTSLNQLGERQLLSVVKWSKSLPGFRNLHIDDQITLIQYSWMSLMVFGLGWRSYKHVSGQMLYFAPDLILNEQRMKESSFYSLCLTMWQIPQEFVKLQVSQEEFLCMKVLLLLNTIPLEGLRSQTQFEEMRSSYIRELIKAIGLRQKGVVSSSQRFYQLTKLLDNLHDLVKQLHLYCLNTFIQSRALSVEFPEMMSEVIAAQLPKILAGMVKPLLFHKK
Chain of Thyrotropin-releasing hormone receptor (Homo sapiens) (P34981 whole entry, looked up): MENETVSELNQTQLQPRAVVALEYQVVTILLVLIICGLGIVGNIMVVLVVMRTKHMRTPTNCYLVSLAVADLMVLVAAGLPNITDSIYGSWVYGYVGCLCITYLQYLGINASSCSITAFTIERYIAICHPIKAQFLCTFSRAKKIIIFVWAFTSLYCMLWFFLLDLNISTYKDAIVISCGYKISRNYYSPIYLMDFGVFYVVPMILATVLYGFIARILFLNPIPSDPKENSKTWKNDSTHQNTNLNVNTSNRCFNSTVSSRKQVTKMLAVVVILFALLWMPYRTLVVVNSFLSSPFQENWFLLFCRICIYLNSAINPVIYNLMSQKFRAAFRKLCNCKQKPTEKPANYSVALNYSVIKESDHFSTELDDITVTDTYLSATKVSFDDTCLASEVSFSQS
Chain of Estrogen receptor (Homo sapiens) (P03372 whole entry, looked up): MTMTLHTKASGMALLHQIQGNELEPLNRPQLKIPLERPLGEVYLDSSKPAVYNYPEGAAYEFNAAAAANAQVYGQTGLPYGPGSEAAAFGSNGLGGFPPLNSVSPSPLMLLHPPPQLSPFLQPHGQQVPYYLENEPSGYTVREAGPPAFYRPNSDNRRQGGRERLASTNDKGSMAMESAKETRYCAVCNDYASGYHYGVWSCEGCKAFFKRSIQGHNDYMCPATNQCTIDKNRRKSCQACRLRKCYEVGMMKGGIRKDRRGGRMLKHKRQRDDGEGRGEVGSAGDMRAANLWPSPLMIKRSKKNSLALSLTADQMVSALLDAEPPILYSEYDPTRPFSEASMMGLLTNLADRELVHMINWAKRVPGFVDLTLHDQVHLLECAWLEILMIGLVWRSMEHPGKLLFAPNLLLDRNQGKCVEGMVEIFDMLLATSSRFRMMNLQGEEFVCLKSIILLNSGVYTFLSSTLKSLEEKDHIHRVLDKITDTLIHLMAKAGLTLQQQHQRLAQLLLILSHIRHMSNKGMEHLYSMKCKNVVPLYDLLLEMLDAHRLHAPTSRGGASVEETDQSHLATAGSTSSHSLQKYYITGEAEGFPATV
Chain of Estrogen receptor beta (Homo sapiens) (Q92731 whole entry, looked up): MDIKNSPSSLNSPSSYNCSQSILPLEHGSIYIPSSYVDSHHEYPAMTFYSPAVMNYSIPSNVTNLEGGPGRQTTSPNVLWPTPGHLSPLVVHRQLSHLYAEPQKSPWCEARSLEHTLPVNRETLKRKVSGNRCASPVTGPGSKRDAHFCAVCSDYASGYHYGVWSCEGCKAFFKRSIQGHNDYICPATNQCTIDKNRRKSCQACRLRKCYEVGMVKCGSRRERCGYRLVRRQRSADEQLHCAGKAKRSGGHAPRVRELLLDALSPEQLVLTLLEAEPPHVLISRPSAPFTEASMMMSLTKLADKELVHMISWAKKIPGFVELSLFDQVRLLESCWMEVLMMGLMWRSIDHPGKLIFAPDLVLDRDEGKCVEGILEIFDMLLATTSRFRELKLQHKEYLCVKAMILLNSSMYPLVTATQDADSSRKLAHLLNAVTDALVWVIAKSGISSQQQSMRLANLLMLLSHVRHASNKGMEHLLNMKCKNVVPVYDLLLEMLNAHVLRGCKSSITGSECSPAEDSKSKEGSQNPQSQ
Chain of Thyrotropin receptor (Homo sapiens) (P16473 whole entry, looked up): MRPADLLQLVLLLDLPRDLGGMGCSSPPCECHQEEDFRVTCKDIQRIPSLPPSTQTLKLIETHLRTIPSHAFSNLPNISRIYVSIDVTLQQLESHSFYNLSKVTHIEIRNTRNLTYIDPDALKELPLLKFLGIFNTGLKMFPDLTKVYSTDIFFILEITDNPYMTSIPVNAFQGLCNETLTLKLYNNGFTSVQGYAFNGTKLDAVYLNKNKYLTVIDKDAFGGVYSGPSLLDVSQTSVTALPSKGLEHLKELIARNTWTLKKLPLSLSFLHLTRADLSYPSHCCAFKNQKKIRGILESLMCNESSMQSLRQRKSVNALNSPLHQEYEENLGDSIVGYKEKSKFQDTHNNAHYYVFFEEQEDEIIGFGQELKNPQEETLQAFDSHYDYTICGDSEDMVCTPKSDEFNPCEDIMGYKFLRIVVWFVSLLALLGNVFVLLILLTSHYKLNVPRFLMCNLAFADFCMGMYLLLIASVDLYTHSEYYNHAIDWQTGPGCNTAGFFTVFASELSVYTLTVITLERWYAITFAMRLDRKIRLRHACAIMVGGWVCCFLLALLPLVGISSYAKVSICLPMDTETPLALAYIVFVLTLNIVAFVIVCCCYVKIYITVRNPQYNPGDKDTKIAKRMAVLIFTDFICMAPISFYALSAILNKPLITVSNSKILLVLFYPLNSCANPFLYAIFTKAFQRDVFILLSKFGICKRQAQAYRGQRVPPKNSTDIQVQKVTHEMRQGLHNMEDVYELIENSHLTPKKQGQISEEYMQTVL
Chain of Androgen receptor (Homo sapiens) (P10275 whole entry, looked up): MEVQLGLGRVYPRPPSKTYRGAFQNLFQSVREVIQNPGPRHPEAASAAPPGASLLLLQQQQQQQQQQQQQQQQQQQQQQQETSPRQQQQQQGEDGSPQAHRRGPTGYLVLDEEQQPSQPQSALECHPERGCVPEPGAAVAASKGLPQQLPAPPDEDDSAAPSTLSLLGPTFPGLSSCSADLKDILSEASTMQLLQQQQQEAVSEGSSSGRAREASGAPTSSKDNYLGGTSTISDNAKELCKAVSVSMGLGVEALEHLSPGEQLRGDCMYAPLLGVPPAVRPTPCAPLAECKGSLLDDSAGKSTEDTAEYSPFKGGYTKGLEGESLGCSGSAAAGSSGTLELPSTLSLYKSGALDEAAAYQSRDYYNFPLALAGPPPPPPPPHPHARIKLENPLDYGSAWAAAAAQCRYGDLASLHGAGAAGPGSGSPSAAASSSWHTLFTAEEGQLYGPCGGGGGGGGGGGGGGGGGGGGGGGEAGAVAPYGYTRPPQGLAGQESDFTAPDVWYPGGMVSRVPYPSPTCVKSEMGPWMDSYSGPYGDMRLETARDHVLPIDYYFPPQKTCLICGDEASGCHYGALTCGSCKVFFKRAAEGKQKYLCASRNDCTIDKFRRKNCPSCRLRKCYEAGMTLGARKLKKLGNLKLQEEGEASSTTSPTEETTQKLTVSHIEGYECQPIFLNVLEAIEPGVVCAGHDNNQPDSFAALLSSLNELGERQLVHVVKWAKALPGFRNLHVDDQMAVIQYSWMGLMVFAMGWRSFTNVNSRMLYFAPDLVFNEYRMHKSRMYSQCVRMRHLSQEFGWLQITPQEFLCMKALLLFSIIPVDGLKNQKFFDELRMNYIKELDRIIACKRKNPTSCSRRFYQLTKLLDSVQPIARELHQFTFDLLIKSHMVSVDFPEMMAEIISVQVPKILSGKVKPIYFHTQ

For the molecule `CN(C)CCN(Cc1ccccc1)c1ccccn1`, the Potency entry in experiment [1], in experiment [2], in experiment [3], in [4], in experiment [5] and in experiment [6] was “inactive” throughout. Further, the Potency result in [7], in experiment [8], in experiment [10] and in experiment [12] was “inactive” throughout. The molecule was called inactive in [9] and in experiment [11].

In the case of `Brc1c2ccccc2c(Br)c2ccccc12`, the figures for the activity change, negative = inhibition in experiment [1], in [6] and in experiment [16] were 2.55% [at 8.39 µM], -6.18% [at 8.39 µM] and 3.87% [at 8.39 µM], respectively. Also, the results for the activity, negative = inhibition in experiment [2] and in experiment [11] were 14.5% [at 8.39 µM] and -1.3% [at 4.65 µM], respectively. Further, the activity change, negative = cytotoxicity is 0.897% [at 8.39 µM] in [3]; 1.65% [at 8.39 µM] in experiment [13]; 7.62% [at 8.39 µM] in experiment [14]; 2.81% [at 8.39 µM] in [7]; 3.37% [at 8.39 µM] in experiment [17]; 18.6% [at 8.39 µM] in experiment [18]. Further, the activity change, negative = cytotoxicity in experiment [9] was -9.36% [at 6.97 µM]. Besides, the figures for the activation in experiment [4], in experiment [15] and in experiment [12] were -0.192% [at 8.39 µM], 5.54% [at 8.39 µM] and 0.0356% [at 5.23 µM], respectively. Also, in [5], the cAMP activity change is 1.89% [at 8.39 µM, hits give high values]. In addition, in [8], the viability change, negative = cytotoxic is 16.5% [at 6.97 µM]. The Potency in [10] was 2.22 µM (active).

With `Cc1cccc(C)c1NC(=O)CN(CC(=O)O)CC(=O)O`, the Potency entry in experiment [1], in [2], in [3], in [13], in experiment [14] and in experiment [5] was “inactive” in each case. In addition, the Potency result in [6], in experiment [7], in experiment [15], in experiment [16], in [17] and in [8] was “inactive” in each case. For the same molecule, the Potency entry in experiment [10] is “inactive”. Also, the result in experiment [9] and in experiment [11] was inactive.

For `CCCCCCCN`, the Potency entry in experiment [1], in experiment [2], in experiment [3], in experiment [13], in experiment [14] and in [4] was “inactive” each time. Moreover, the Potency result in experiment [5], in experiment [6], in experiment [7], in experiment [16], in experiment [17] and in [18] was “inactive” throughout. Besides, the Potency entry in [8], in [10] and in experiment [12] was “inactive” each time. Besides, the molecule was classed as inactive in experiment [9] and in experiment [11].

Turning to `CCOC(=O)C(=O)CCc1ccccc1`, the Potency result in experiment [1], in experiment [2], in experiment [3], in experiment [13], in [19] and in experiment [14] was “inactive” in each case. Moreover, the Potency entry in experiment [4], in [7], in [15], in experiment [16], in experiment [17] and in experiment [18] was “inactive” throughout. The Potency result in experiment [8] and in experiment [10] was “inactive” in each case. Further, the result in [9] and in experiment [11] was inactive.

As to `Cn1c(=O)cc(Oc2ccc(F)cc2F)c2cnc(NCC(C)(C)O)nc21`, the Potency in experiment [1] is 27.3 µM (active). The Potency result in [20], in [3], in experiment [13], in experiment [14], in experiment [4] and in experiment [15] was “inactive” in each case. Besides, the Potency result in experiment [8] and in experiment [10] was “inactive” each time. Also, the outcome in [9] was inactive.

For `C/C(=C(\CCOP(=O)(O)O)SC(=O)c1ccccc1)N(C=O)Cc1cnc(C)nc1N`, the activity change, negative = inhibition in experiment [1] is 1.8% [at 8.39 µM]; in experiment [16], 5.03% [at 8.39 µM]. Further, the activity change, negative = cytotoxicity in [3] is 1.6% [at 8.39 µM]; in experiment [13], 7.29% [at 8.39 µM]; in [14] it was 2.09% [at 8.39 µM]; in experiment [7] it was 1.33% [at 8.39 µM]; in [17] it was 9.64% [at 8.39 µM]; in [18], -10.4% [at 8.39 µM]. Besides, the activity change, negative = cytotoxicity in experiment [9] is 0.402% [at 6.97 µM]. The activation is -1.54% [at 8.39 µM] in experiment [19], 0.094% [at 8.39 µM] in [4], 2.27% [at 6.97 µM] in experiment [10] and -0.266% [at 5.23 µM] in experiment [12]. In addition, the cAMP activity change in experiment [5] is -0.23% [at 8.39 µM, hits give high values]. Also, the viability change, negative = cytotoxic in experiment [8] was 4.01% [at 6.97 µM]. The activity, negative = inhibition in [11] was -3.24% [at 4.65 µM].
